Shown are actives, neighbours in structure and some others; about 1.9% of the full set was active somewhere.
FUS suppressor: rescues growth of FUS-expressing yeast; S. cerevisiae FUS-expressing, growth rescue, OD600, 24 h; AID 1347120; actives 0.24% (n = 390,000); Potency, µM (series often up to 76.6 µM), actives largely listed as activators; also: nearly all actives have a fitted effect of over 55% in size
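Absorbance at 600 nm, taken 24hr after compound addition, measured rescue of FUS-yeast growth at 30C. Induction used 2% galactose with seeding at OD 0.005. Controls: CP55940 from 92uM final, DMSO only.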
aSyn yeast inh: inhibitors of alpha-synuclein toxicity in yeast; Yeast expressing alpha-synuclein, growth rescue, BacTiter-Glo, 24 h; actives 0.14% (n = 370,000); Potency, µM (doses to about 46.1 µM), usual class: activators; also: nearly all actives have a fitted effect of over 65% in size
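Readout is rescue of growth in alpha-synuclein-expressing yeast, so inhibitors of toxicity appear as activators. Growth after 24 hr at 30 deg C in galactose medium is quantified by luminescence.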
LDHA block: inhibitors of human lactate dehydrogenase A; activity change, % (values are at about 110 or 230 µM); actives 0.15% (n = 480,000); purified LDHA, NADH/diaphorase-resazurin fluorescence; hits give low values; in the data active = activity change below about -30%; inconclusive = mostly about -25% to -30%
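Remaining NADH was detected by diaphorase (0.133 mg/mL) converting 37 µM resazurin to fluorescent resorufin, read at 0 and 20 minutes. The preceding 5-minute room-temperature reaction used 2 nM LDHA, 0.2 mM sodium pyruvate and 0.06 mM NADH at pH 7.4.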
Abeta yeast res: compounds reversing amyloid beta toxicity in yeast; yeast expressing A-beta42, growth rescue, OD600, 48 h; response scale: 0% DMSO, 100% iron-clioquinol control; Potency, µM (series often up to 46.1 µM), actives largely listed as activators; actives 0.063% (n = 410,000); also: nearly all actives have a fitted effect of over 55% in size
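Yeast A-beta toxicity model in growth medium with pinned compounds, 48 h at 30 C; growth read as absorbance at 600 nm. Normalized to FeCl3/clioquinol equimolar mix (positive) and DMSO (negative).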
TDP43 rescue: rescues yeast growth from TDP-43 toxicity; TDP-43 expressing yeast growth rescue, BacTiter-Glo, 24 h; Potency, µM (titrated, usually from 46.1 µM), most hits filed as activators; actives 1.8% (n = 410,000); AID 652104; also: nearly all actives have a fitted effect of over 50% in size
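Growth rescue of TDP-43-toxic yeast measured as ATP luminescence (BacTiter-Glo). Cells grown to mid-log in raffinose, induced in galactose at OD600=0.02, exposed to compound 24 hr at 30 deg C.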
PTHR1 ag: PTHR1 (human) receptor agonism; AID 743266; actives 0.075% (n = 410,000); Potency, µM (titrated, usually from 115 µM), actives largely listed as activators; Q03431; HEK293 GP2 PTHR1 cells, GloSensor cAMP luminescence, 1 h; also: nearly all actives have a fitted effect of over 55% in size
Target sequence (Q03431 whole entry, looked up): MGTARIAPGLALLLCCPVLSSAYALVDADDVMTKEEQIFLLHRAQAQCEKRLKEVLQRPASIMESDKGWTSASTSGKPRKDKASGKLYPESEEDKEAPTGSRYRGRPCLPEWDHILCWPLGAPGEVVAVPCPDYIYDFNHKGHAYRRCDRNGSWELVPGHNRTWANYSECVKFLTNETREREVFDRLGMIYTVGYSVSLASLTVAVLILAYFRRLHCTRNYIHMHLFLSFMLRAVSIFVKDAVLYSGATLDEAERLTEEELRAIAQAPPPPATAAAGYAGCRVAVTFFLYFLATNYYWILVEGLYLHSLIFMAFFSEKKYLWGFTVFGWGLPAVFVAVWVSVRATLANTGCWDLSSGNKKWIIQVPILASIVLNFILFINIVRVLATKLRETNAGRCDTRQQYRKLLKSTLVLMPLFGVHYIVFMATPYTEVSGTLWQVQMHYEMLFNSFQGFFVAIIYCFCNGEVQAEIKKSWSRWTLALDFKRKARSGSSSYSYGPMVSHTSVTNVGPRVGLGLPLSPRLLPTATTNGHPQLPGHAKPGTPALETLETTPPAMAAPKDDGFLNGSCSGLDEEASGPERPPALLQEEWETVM
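HEK-293-derived GP2 cells expressing PTHR1 and a GloSensor cAMP reporter, 3,000/well, plated overnight, given luciferin plus IBMX (each 0.5 mM as added) for 1 h at 37 °C, then compound for 1 h at 37 °C. Luminescence was read after 15 min at room temperature.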
Numbers stand for hits; - = inactive; ? = inconclusive; . = no result shown; [ ] = another dose, or the depositor's remark. Unless noted, calls follow the shape of the dose curve; as a rule, active = well fitted curve in the direction sought with a large enough effect; inconclusive = small, poorly fitted or top-dose-only effect, or another doubt; inactive = no such curve, though single readings can be large; an effect the other way counts as inactive or inconclusive.

SMILES | FUS suppressor | aSyn yeast inh | LDHA block | Abeta yeast res | TDP43 rescue | PTHR1 ag
C=CCC[C@H](Cc1ccc(F)cc1)C(=O)OC[C@@H](C)NC(=O)[C@@H](CC=C)CC(=O)N[C@H](CO)Cc1ccccc1 | 25µM | - | - | - | - | -
CC(C)c1nc(SCC(=O)N2CCCC2)c2c(=O)n(C)c(=O)n(C)c2n1 | - | 3.55µM | - | - | - | -
Cc1cccc(C(=O)O/N=C(\N)Cc2cccc3ccccc23)c1 | - | - | - | - | - | -
Cc1nc(NC(=O)c2ccco2)sc1-c1csc(Nc2ccc(Cl)cc2)n1 | 22.4µM | - | - | - | ? | -
CC(C)(C)NC(=O)C(c1cc2ccccc2o1)n1c(=O)c(-c2cc3ccccc3[nH]2)nc2ccccc21 (stereo not given) | ? | 8.91µM | - | ? | - | -
Cn1c(-c2ccccc2)c(/C=N/Nc2ccc(S(=O)(=O)Nc3ccccc3)cc2[N+](=O)[O-])c2ccccc21 | . | . | - | . | . | .
CC(NC(=O)c1cc(C2CC2)nc2ccccc12)c1ccccc1 (stereo not given) | . | . | - | . | . | .
CC1CCC(Nc2ncnc3onc(-c4ccc(F)cc4)c23)CC1 (stereo not given) | - | . | - | - | ? | -
Cc1cccc(C)c1NC(=O)C(C1CC1)n1c(=O)c(-c2cc3ccccc3[nH]2)nc2ccccc21 (stereo not given) | 5.6µM | ? | - | - | ? | ?
CCCCn1nc(C(=O)NCCN2CCOCC2)c2ccccc2c1=O | . | . | - | . | . | .
O=C(Nc1ccc(Cc2ccncc2)cc1)C12CC3CC(CC(Br)(C3)C1)C2 | . | . | - | . | . | .
CN(Cc1cc(Cl)cc(Cl)c1)CC(C(=O)c1ccccc1)c1ccccc1 (stereo not given) | . | - | - | - | 13µM | -
COc1ccc(-c2csc(Nc3ccc(C)cn3)n2)cc1 | - | - | - | - | 12.6µM | -
Fc1ccc(-c2noc3ncnc(N4CCN(c5ccccc5)CC4)c23)cc1 | - | - | - | - | 25µM | -
COc1ccc(Nc2nc(Cl)nc(Nc3ccc(OC)cc3OC)n2)c(OC)c1 | - | - | - | - | - | -
CC1(C)CC2CC(C)(CN2C(=O)COC(=O)c2ccc(O)cc2O)C1 (stereo not given) | - | - | - | 10µM | - | -
CN(Cc1ccccc1)C(=O)c1ccc(Cl)c([N+](=O)[O-])c1 | - | - | - | - | - | -
COC(=O)COc1ccc2c(C)c(-c3ccccc3)c(=O)oc2c1 | . | . | - | . | . | .
COc1ccc(/C=C(\C#N)C(=O)NC(C)c2ccccc2)cc1O (stereo not given) | - | - | - | ? | 20µM | -
CCN(C(=S)Nc1cc(S(=O)(=O)N(C)C)ccc1C)c1cccc2ccccc12 | . | . | - | . | . | .
COc1ccc(/C=N/NC(=S)SC)cc1OC | - | - | - | ? | 35µM | -
CC(C)c1ccccc1OCCNC(=O)c1cncc(Br)c1 | - | - | - | - | 20µM | -
CCc1c(C)nc(SCc2nc(-c3cccc(C)c3)oc2C)[nH]c1=O | . | . | - | . | . | .
CS(=O)(=O)C1=NSC2=NC(=O)/C(=C\c3cccn3-c3ccc(Cl)cc3)C(=N)N21 | - | - | -109.1 | ? | - | -
O=C(O)C1CCN(c2c([N+](=O)[O-])cc(C(F)(F)F)cc2[N+](=O)[O-])CC1 | - | - | - | - | 20µM | -
SMILES | FUS suppressor | aSyn yeast inh | LDHA block | Abeta yeast res | TDP43 rescue | PTHR1 ag
OC(c1ccco1)c1nc(-c2ccc(F)c(Cl)c2)cs1 (stereo not given) | - | - | - | - | 12.6µM | -
COC(=O)CCS(=O)(=O)c1nc(-c2ccccc2)cc(C(F)(F)F)n1 | - | - | - | - | ? | -
CC(=O)c1ccc(NC(=O)c2nc(-c3ccccc3)oc2C)cc1 | . | . | - | . | . | .
CCOc1ccc(N(CC(=O)NCc2ccc(Cl)cc2Cl)S(C)(=O)=O)cc1 | . | . | - | . | . | .
COCCn1c(N2CCN(Cc3c(Cl)cccc3Cl)CC2)nc2c1c(=O)[nH]c(=O)n2C | . | . | - | . | . | .
COc1ccc2nc3oc(C(=O)N4CC(C)CC(C)C4)cc3cc2c1 (stereo not given) | - | - | - | - | 13µM | -
CCCS(=O)(=O)NCCc1sc2nc(-c3ccc(F)cc3)nn2c1C | - | . | - | - | - | -
O=C(Nc1cc(Br)ccc1O)C1CC(c2c(F)cccc2Cl)=NO1 (stereo not given) | - | - | - | - | - | -
Cc1cccc(/C(N)=N/OC(=O)Cc2cccs2)c1 | - | - | - | - | ? | -
Cc1ccnc(Nc2nc(-c3ccc(F)cc3)cs2)c1 | - | - | - | - | 7.94µM | -
CCOc1ccc2nc(N(Cc3cccnc3)C(=O)c3ccco3)sc2c1 | - | . | - | - | 20µM | -
FC(F)(F)c1ccnc(Oc2ccc(-c3nc4ccccc4s3)cc2)n1 | . | . | - | . | . | .
O=C(c1ccc(CS(=O)(=O)c2ccc(Br)cc2)o1)N1CCN(c2ccc(F)cc2)CC1 | - | - | - | - | - | -
C=CCN1c2ccccc2C(=O)C(C)S1(=O)=O (stereo not given) | - | - | - | - | - | -
COCCN1Cc2cccc(C(=O)Nc3ccc(Cl)cc3Cl)c2C1=O | - | . | - | - | 15.8µM | -
CCNC(=O)c1ccc(CSc2nc3ccccc3s2)cc1 | - | - | - | - | 14µM | -
N/C(=N\OC(=O)c1cccc2ccccc12)c1ccncc1 | - | ? | - | - | 20µM | -
Cc1cccc(NC(=O)CN2CCSc3ccccc32)c1 | - | - | - | - | - | -
COc1ccc(OC)c(NS(=O)(=O)c2cc(-c3cnc(C)o3)ccc2C)c1 | . | . | - | . | . | .
CC(C)c1ccc(-c2cc(C3CC3)nc(N)c2C#N)cc1 | . | . | - | . | . | .
COc1ccccc1-c1cc(C(F)(F)F)nc(N2CCOCC2)n1 | - | - | - | - | 22.4µM | -
O=[N+]([O-])c1cc(C(F)(F)F)ccc1NCC1CCCO1 (stereo not given) | - | - | - | - | 14µM | -
O=C1C=C(c2ccc3c(c2)OCO3)C[C@@H](c2ccc3c(c2)OCO3)C1 | - | - | - | - | - | -
CCOC(=O)Cn1nc(/C=C/c2ccc(C)cc2)ccc1=O | - | - | - | -[9.22 µM] | ? | -
O=[N+]([O-])c1ccc(N2CCN(Cc3ccccc3)CC2)c2c1no[n+]2[O-] | - | - | - | - | 35µM | -
SMILES | FUS suppressor | aSyn yeast inh | LDHA block | Abeta yeast res | TDP43 rescue | PTHR1 ag
Cc1ccc(NC(=S)N2CCC(c3ccc(C)cc3)C2)cc1 (stereo not given) | - | - | - | ? | 17.8µM | -
O=C(Nc1ccc(Br)cc1)C1CC(c2c(F)cccc2Cl)=NO1 (stereo not given) | - | - | - | - | 11µM | -
CCCn1c(=O)[nH]c(=O)c2c1nc(-c1ccc(OCC#N)c(OC)c1)n2CCN1CCOCC1 | . | . | - | . | . | .
CNC(=O)CNC(=O)c1cc2ccccc2oc1=O | . | . | - | . | . | .
Cc1c(C(=O)NCc2ccccc2Cl)sc2nc3n(c(=O)c12)CCC3 | - | . | - | - | 17.8µM | -
CN(CC(=O)Nc1ccccc1Cl)C(=O)COC(=O)COc1ccc2oc3c(c2c1)CCCC3 | . | . | - | . | . | .
CCOC(=O)c1cccc(Nc2nc(-c3cccnc3)nc3ccccc23)c1 | - | - | - | - | 18µM | -
CCCCC(C)Sc1nc2c([nH]1)c(=S)n(C)c(=O)n2C (stereo not given) | . | - | - | - | ? | -
Cc1c(C(=O)NCc2cccc(Cl)c2)sc2nc3n(c(=O)c12)CCCC3 | - | . | - | - | 22.4µM | -
CCOc1ccc(-n2c(C)nc3cc(C(=O)NCCC4=CCCCC4)ccc32)cc1 | - | . | - | - | - | -
